Measured values taken from the supplement of paper PMC11732987, “Enantioselective OTUD7B fragment discovery through chemoproteomics screening and high-throughput optimisation” (Communications Chemistry, 2025).

Assays:
Assay in all cases: log2 ratio of Biotin-Ahx-Ub-VS probe labelling (fragment/DMSO); higher = less target engagement (more negative = stronger competition), active = hit call of the paper (q ≤ 0.05, log2 ratio ≤ -1)
Conditions in all cases: compound concentration: 200 uM; treatment time: 3 h
USP34 = USP34 (UniProt Q70CQ2)
Chain of USP34 (Q70CQ2 whole entry, the tested form may be a part): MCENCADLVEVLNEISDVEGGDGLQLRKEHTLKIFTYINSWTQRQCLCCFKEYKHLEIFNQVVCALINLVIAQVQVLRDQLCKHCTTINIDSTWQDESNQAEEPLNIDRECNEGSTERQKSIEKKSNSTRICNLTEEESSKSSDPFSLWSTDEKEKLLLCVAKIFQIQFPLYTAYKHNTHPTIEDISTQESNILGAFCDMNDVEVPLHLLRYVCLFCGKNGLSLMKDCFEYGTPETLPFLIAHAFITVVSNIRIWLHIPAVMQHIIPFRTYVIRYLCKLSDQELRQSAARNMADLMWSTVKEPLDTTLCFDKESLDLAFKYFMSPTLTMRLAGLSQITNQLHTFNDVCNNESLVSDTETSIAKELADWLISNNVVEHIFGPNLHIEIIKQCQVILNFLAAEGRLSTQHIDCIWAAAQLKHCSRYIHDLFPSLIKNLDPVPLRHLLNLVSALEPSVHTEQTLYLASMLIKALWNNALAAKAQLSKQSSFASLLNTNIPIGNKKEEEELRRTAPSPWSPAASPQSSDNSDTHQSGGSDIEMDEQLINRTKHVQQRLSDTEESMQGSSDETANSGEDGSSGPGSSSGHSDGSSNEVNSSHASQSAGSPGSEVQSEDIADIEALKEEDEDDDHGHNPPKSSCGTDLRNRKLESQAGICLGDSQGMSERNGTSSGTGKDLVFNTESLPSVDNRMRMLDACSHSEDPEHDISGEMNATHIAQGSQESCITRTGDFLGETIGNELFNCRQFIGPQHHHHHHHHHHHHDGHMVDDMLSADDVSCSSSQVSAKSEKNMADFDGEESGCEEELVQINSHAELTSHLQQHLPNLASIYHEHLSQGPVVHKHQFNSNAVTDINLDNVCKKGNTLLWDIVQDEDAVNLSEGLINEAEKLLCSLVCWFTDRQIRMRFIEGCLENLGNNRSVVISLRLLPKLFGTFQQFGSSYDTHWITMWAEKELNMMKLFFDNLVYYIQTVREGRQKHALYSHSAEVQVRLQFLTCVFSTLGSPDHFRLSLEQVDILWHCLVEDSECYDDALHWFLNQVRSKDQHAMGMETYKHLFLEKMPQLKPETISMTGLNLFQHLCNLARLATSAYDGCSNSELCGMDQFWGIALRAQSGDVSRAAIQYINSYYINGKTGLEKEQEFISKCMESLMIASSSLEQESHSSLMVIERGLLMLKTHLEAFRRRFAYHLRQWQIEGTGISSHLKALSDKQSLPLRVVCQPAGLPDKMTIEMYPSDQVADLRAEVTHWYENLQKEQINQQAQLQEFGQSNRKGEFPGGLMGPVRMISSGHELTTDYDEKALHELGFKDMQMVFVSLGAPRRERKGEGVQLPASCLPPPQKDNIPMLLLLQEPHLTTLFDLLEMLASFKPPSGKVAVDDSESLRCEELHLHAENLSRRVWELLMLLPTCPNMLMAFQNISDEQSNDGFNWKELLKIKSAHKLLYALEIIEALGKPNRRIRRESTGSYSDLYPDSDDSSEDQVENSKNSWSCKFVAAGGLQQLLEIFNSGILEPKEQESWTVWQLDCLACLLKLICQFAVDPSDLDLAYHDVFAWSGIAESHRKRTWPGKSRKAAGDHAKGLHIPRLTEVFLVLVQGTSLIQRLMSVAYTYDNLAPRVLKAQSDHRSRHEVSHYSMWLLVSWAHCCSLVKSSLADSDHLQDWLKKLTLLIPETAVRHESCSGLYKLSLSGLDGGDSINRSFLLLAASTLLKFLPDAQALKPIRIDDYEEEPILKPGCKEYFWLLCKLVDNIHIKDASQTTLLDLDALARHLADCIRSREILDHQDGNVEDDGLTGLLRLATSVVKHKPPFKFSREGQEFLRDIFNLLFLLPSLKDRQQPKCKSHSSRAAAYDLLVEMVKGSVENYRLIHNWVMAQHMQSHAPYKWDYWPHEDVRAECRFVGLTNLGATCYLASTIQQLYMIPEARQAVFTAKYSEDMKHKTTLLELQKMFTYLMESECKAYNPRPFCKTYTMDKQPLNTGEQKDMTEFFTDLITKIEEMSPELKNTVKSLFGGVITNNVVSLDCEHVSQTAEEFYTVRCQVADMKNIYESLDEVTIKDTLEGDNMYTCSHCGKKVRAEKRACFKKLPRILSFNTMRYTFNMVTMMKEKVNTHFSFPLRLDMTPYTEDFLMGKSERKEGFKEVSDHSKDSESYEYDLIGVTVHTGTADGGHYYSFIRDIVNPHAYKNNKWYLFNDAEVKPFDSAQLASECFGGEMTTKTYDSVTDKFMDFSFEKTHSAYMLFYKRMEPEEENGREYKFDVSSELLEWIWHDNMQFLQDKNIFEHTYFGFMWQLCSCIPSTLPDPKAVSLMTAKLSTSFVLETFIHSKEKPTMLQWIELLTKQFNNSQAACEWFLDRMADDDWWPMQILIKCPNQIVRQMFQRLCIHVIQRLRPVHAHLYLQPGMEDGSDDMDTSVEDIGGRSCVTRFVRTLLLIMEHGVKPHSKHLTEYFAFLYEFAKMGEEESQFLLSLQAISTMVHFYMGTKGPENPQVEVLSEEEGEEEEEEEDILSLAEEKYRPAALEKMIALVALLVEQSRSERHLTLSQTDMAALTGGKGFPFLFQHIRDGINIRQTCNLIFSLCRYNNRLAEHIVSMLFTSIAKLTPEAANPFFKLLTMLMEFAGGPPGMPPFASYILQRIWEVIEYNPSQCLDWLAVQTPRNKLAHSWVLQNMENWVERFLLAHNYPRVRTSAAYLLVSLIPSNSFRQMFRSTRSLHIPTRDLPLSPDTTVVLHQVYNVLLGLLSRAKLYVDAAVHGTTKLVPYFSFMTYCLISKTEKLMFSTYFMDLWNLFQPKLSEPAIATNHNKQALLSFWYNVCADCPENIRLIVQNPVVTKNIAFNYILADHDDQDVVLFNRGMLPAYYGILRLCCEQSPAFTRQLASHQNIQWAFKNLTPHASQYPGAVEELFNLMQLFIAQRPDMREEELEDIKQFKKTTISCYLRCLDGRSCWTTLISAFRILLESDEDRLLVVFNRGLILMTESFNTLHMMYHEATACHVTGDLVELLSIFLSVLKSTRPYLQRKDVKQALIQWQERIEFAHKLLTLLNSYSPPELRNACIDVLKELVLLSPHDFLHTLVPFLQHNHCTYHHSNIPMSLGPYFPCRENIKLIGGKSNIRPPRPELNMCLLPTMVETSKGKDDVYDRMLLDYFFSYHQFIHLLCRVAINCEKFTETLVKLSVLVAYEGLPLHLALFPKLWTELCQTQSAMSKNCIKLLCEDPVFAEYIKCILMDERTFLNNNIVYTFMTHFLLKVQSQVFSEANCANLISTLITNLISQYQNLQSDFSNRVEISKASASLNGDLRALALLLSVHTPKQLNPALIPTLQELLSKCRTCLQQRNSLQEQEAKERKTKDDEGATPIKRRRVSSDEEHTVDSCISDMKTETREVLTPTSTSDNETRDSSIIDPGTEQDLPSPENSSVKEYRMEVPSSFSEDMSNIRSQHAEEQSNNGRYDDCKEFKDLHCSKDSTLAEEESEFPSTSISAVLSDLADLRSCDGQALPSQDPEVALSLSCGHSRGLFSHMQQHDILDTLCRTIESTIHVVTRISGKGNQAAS
How it was run: (§1)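 Fragment (200 µM) or vehicle was incubated for 3 h with triplicate HEK293T lysate samples of 495 µg, which were then treated with Biotin-Ahx-Ub-VS at 0.5 µM final for 1 h. Labelled DUBs were enriched on NeutrAvidin, digested with LysC and trypsin, and analysed by diaPASEF LC-MS/MS. Values are average log2 fragment/vehicle ratios from an unpaired t-test on global-median-normalised Spectronaut label-free quantities, using proteins with ≥2 unique peptides.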

USP36 = target: T1, USP36 (UniProt Q9P275)
T1 sequence (whole entry): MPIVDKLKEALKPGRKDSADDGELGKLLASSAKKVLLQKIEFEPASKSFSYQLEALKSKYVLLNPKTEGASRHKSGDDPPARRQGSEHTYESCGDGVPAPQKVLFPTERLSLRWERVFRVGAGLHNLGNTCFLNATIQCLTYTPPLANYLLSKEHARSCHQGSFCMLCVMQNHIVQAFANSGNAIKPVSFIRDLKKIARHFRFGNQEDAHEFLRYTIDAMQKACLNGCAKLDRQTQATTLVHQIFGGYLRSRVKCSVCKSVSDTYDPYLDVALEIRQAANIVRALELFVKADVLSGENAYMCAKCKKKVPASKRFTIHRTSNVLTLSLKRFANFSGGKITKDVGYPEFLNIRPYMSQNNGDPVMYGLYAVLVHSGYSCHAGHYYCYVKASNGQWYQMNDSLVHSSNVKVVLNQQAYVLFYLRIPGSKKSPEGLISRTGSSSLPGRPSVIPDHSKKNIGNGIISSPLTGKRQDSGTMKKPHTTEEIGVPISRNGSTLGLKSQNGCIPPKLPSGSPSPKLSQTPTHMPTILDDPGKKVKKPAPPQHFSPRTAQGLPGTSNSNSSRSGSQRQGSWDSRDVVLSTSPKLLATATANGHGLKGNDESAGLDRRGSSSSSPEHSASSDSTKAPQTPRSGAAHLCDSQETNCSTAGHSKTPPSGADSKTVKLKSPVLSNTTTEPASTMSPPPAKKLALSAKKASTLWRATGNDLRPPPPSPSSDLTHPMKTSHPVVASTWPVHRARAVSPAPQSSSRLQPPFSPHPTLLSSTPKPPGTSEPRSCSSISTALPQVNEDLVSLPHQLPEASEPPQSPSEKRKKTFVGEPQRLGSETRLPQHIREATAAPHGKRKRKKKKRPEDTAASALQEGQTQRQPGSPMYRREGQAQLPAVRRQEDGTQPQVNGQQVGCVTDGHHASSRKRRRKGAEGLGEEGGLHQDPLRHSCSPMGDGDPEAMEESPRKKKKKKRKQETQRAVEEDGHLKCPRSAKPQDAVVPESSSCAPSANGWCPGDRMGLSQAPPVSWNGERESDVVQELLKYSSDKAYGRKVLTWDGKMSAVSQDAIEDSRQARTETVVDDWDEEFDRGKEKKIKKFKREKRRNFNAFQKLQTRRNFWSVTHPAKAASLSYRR
How it was run: as §1

USP38 = target: T2, USP38 (UniProt Q8NB14)
T2 sequence (whole entry): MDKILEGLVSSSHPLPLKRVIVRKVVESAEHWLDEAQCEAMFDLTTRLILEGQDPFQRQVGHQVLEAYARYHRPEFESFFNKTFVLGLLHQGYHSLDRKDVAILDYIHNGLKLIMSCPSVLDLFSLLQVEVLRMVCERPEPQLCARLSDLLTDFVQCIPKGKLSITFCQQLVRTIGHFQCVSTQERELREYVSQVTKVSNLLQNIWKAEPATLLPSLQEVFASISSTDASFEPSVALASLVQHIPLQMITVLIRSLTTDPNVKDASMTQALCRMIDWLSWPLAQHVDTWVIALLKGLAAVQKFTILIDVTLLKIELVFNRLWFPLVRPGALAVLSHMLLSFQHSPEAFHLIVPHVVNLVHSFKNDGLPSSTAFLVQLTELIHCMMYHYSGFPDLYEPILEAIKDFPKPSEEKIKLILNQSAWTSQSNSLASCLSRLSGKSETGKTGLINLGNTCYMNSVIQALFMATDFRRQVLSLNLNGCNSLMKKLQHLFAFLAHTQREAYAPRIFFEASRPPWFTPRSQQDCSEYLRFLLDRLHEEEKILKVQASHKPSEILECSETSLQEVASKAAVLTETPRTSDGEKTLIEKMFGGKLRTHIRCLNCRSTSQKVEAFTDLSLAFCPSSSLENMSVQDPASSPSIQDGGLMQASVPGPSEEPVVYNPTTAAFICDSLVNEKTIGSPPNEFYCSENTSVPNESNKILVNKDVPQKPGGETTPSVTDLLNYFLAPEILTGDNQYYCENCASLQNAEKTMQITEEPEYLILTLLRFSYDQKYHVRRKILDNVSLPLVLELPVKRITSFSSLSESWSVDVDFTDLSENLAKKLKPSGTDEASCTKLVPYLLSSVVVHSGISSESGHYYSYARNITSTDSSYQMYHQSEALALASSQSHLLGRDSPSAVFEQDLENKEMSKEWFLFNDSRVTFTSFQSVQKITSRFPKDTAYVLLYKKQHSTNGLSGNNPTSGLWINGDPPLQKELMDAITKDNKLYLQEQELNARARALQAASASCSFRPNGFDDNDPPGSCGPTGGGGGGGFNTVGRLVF
How it was run: as §1

USP39 = target: T3, USP39 (UniProt Q53GS9)
T3 sequence (whole entry): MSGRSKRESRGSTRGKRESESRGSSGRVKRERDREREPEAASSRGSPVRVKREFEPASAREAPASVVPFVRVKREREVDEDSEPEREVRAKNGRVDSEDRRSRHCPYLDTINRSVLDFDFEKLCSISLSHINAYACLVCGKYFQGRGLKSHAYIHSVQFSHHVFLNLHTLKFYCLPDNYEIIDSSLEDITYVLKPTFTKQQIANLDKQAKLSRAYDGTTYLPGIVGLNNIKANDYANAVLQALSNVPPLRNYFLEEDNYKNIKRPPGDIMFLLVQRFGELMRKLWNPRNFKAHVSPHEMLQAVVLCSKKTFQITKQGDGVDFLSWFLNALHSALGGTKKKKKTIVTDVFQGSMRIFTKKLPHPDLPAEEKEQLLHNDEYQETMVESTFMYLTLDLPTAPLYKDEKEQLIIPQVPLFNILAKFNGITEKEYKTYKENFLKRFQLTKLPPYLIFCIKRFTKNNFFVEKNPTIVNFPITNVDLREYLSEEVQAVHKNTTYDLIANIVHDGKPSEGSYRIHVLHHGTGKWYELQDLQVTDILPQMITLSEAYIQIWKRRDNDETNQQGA
How it was run: as §1

USP4 = target: T4, USP4 (UniProt Q13107)
T4 sequence (whole entry): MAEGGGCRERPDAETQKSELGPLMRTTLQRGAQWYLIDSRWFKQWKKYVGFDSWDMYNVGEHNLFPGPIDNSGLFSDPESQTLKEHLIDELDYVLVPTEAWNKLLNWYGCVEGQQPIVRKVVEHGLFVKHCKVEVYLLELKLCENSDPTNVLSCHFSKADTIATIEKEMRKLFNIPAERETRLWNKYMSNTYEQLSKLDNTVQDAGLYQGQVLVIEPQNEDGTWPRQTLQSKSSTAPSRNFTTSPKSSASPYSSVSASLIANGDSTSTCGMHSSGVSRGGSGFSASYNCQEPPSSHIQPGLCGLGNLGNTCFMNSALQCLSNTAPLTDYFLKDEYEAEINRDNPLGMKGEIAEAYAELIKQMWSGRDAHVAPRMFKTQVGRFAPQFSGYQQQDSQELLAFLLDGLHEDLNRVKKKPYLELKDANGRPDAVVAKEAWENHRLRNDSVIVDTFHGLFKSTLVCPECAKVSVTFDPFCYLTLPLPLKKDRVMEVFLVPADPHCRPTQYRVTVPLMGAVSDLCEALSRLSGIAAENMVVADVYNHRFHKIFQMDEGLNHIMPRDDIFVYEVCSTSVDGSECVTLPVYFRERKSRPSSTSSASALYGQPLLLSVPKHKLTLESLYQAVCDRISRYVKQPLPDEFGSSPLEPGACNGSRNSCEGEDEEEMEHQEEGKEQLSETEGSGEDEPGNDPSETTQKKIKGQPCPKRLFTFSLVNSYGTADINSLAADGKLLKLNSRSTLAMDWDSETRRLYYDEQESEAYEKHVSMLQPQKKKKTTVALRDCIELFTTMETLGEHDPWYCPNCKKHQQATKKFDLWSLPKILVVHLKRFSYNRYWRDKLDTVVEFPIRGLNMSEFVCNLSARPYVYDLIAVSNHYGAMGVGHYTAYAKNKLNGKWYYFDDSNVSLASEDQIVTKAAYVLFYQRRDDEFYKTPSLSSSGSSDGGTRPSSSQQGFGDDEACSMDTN
How it was run: as §1

Measured: log2 ratio of Biotin-Ahx-Ub-VS probe labelling

O=C(CCl)Nc1cc(Cl)ccc1-n1cncn1
inactive: USP34 -0.448 | USP36 -0.325 | USP38 -0.932 | USP39 0.142 | USP4 -0.712
